Among the data in PubChem BioAssay AID1569 (National Center for Advancing Translational Sciences (NCATS), 2009) are Potency values, retold here.

SMILES strings stand for the structures. Results filed as inconclusive are left out. Activity calls are given as the source filed them. The call rests on the fitted dose curve; in most records, active means well fitted inhibition curve with a large enough effect; inconclusive means small, poorly fitted or top-dose-only effect, or effect the other way, or another doubt; inactive means no such curve, though single readings can be large or run the other way.
Potency means the concentration at half of the fitted maximal effect.

The nature of the assay: Confirmation Concentration-Response Assay for lipid storage modulators. Further: nearly all actives have a fitted effect of over 80% in size. Conditions: Drosophila S3 cells, lipid droplet BODIPY/CellTracker ratio, 18-24 h; series mostly up to 46.1 µM. Put shortly: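 Cells at 5,000/well received compound as a titration plus oleic acid (added as 400 uM solution) and were incubated 18–24 h at 24 °C. BODIPY 493/503 lipid signal and CellTracker Red cell count were read by 488-nm laser-scanning cytometry. Activity was normalised to 20 uM Triacsin C.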
For `CC(C)(C)c1ccc(/C=C2\SC(=O)N(CCNC(=O)c3cccc(S(=O)(=O)N4CCOCC4)c3)C2=O)cc1`, the Potency is 8.88 µM (active).

`CC1CCN(C(=O)C2(NC(=O)Nc3cccc(F)c3)CCCCC2)CC1`: the Potency is 7.91 µM (active). As to `COc1ccc(NC(=O)NC2(C(=O)N3CCOCC3)CCCCC2)cc1`, the Potency result is “inactive”.

As to `O=C(NCc1ccccc1)NC1(C(=O)N2CCCC2)CCCCC1`, the Potency result is “inactive”. Regarding `CCN(CC)C(=O)c1sc2nc(-c3cccs3)cc(-c3cccs3)c2c1N`, the Potency is 7.91 µM (active). The figure for `CC1=C(C(=O)NC2CCCc3c2cnn3-c2cccc(C)c2C)OCCO1` (stereo unspecified) is 0.0137 µM (active); for `Nc1cccc(-c2nc3cc(S(=O)(=O)c4ccc5oc(-c6cccc(N)c6)nc5c4)ccc3o2)c1` it is 6.28 µM (active); for `CNc1cccc2c1C(=O)c1ccccc1C2=O` it is 6.28 µM (active). The value for `COc1ccccc1Nc1nnc(SCC(=O)Nc2nc(-c3ccc(F)cc3)cs2)s1` was 0.705 µM (active); that for `COc1ccccc1NC(=O)NC1(C(=O)N2CCC(C)CC2)CCCCC1` was “inactive”. The entry for `CCn1c(Cc2ccc(OC)cc2)nnc1SCC(=O)Nc1cccc(C(=O)OC)c1` is “inactive”; for `COc1ccc(CCNC(=O)c2ccccc2-c2ccccc2C(=O)O)cc1OC` it is “inactive”. Consider `COc1ccc(N=NC2C(=O)N(c3ccccc3)N=C2C)cc1` (stereo unspecified), for which the Potency is 14.1 µM (active). The figure for `COc1ccc(OC)c(CCNC(=O)Cn2sc3nc(C)cc(C)c3c2=O)c1` is 4.99 µM (active); for `Nc1c(C(=O)Nc2ccc(S(=O)(=O)N3CCCC3)cc2)sc2nc3ccc(OC(F)(F)F)cc3cc12` it is 8.88 µM (active); for `COc1ccc(CCNC(=O)CSc2nc3[nH]ncc3c(=O)n2-c2ccc(Cl)cc2Cl)cc1OC` it is “inactive”. The entry for `Cc1ccc(-c2noc(C3CCCN(C(=O)c4ccccc4Br)C3)n2)cc1` (stereo unspecified) is “inactive”; for `CC1CCCCN1c1ccc(N)cc1C(N)=O` (stereo unspecified) it is “inactive”; for `CCOC(=O)C1(Cc2ccc(Cl)cc2)CCN(C(C)Cc2ccc(O)c(OC)c2)CC1` (stereo unspecified) it is 11.2 µM (active). The figure for `O=C(CCC1CCCN(C(=O)c2ccc3c(c2)OCCO3)C1)NCc1ccccc1F` (stereo unspecified) is 2.23 µM (active); for `OCCNc1c2ccccc2nc2c(F)c(F)c(F)c(F)c12` it is 8.65 µM (active).
